# Values without a mark were called inactive. Records with an inconclusive call do not appear. Entries that show only a call come without a potency. The source made the active and inactive calls. Unless noted, calls come from the whole dose curve; as a rule, active = well fitted curve in the direction sought with a large enough effect; inconclusive = small, poorly fitted or top-dose-only effect, or another doubt; inactive = no such curve, though single readings can be large; an effect the other way counts as inactive or inconclusive.
# Key:
# [1] = target: Phospholipid hydroperoxide glutathione peroxidase GPX4 (Homo sapiens) (UniProt P36969); test: Primary qHTS Assay for Inhibitors of Recombinant Selenoprotein Glutathione Peroxidase 4 (GPX4) (AID 1845192); note: nearly all actives have a fitted effect of over 65% in size
# Chain of Phospholipid hydroperoxide glutathione peroxidase GPX4 (Homo sapiens) (P36969 whole entry, looked up): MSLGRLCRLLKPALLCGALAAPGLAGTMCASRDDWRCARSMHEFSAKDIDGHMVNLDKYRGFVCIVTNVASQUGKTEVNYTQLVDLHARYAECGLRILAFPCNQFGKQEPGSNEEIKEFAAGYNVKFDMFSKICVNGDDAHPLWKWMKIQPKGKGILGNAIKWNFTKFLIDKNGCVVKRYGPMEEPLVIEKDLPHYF
# How it was run: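 GR-coupled assay: recombinant GPX4 preincubated 30 min with compound at room temperature; final 200 nM GPX4, 1 mM GSH, 0.5 mM cumene hydroperoxide, 0.5 mM NADPH, 100 nM GR, 0.01% BSA, pH 7.5 Tris. NADPH fluorescence (340/450 nm) read at 0 and 15 min.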
# [2] = Confirmation and Secondary Assay for Modulators of Hemoglobin Beta Chain Splicing at IVS2 654 locus (AID 910);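 note: HeLa cells stably carrying EGFP split by mutant beta-globin IVS2-654 intron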;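 note: potency is the fitted concentration of half-maximal effect; potency of activators that raise GFP signal by restoring correct splicing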
# How it was run: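 HeLa cells stably expressing EGFP interrupted by β-globin IVS2-654 intron, seeded overnight in Opti-MEM/2% FCS, then treated 2 days at 37 °C. Restored splicing read as total peak GFP intensity per well by laser scanning cytometry (488 nm excitation, 500–520 nm emission); 500 nM antisense PNA as control.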
# [3] = Confirmation and Secondary Assay for Modulators of Hemoglobin Beta Chain Splicing at IVS2 705 locus (AID 930);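 note: GFP fluorescence per well restored by corrected splicing of the IVS2-705 intron in EGFP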; note: potency is the fitted concentration of half-maximal effect;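 for activation: HeLa cells stably expressing the EGFP-705 splicing reporter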
# How it was run: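 HeLa EGFP-705 reporter; 500 cells/well, o/n 37C 5% CO2; cpd 2 d; 488 ex/500-520 em laser scan; total peak GFP intensity/well. Ref: 500 nM […] antisense PNA.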
# [4] = S16 Schwann cell viability assay (CellTiter-Glo assay) (AID 624031);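 note: cellular ATP luminescence as a viability measure; nearly all actives have a fitted effect of over 70% in size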
# How it was run: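 Luminescent ATP read-out (CellTiter-Glo) after 24 h compound exposure of native S16 rat Schwann cells at 37 °C. Signals were normalized between cell-free wells and DMSO-treated cells, set as 0% activity.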
# [5] = S16 Schwann cell PMP22 intronic element firefly luciferase assay (AID 624032); note: nearly all actives have a fitted effect of over 30% in size; note: potency is the fitted concentration of half-maximal effect
# How it was run: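 Rat S16 Schwann cells stably carrying firefly luciferase driven by a PMP22 intronic element, in 10% FBS, treated 24 h at 37 C. ONE-Glo luminescence normalized to PTC124 control and DMSO (0%); curves classed by r2, magnitude and activity.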
# 7G8 = test: qHTS profiling for inhibitors of Plasmodium falciparum proliferation (AID 504749); note: nearly all actives have a fitted effect of over 60% in size; note: potency is the fitted concentration of half-maximal effect; conditions: P. falciparum in erythrocytes, SYBR Green DNA, 72 h; series mostly up to 28.7 µM
# How it was run: (§1)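 P. falciparum-infected erythrocytes (0.3% parasitemia, 2.5% hematocrit) incubated with compound 72 h at 37 C, 5% CO2. Parasite DNA detected by SYBR Green after lysis, overnight at room temperature; normalised to 0.29 uM artemisinin and DMSO.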
# CP191 = test: as above; conditions: P. falciparum in erythrocytes, SYBR Green DNA, 72 h; series mostly up to 28.7 µM
# How it was run: as §1
# CP250 = test: as above; conditions: P. falciparum in erythrocytes, SYBR Green DNA, 72 h; series mostly up to 28.7 µM
# How it was run: as §1
# CP252 = test: as above; conditions: P. falciparum in erythrocytes, SYBR Green DNA, 72 h; series mostly up to 28.7 µM
# How it was run: as §1
# CP256 = test: as above; conditions: P. falciparum in erythrocytes, SYBR Green DNA, 72 h; series mostly up to 28.7 µM
# How it was run: as §1
# [6] = S16 Schwann cell PMP22 intronic element beta-lactamase assay (AID 624044; calls by dose curve; note: nearly all actives have a fitted effect of over 15% in size; note: potency is the fitted concentration of half-maximal effect)
# How it was run: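 Rat S16 Schwann cells with beta-Lac driven by a PMP22 intronic element, compound-treated 24 h at 37 °C. LiveBLAzer FRET B/G read: 460 nm normalized to potassium clavulanate vs DMSO; 535 nm FRET as viability; concentration-effect curves classified.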
# [7] = AP1 Signaling Pathway (AID 357; active = well fitted curve in either direction with a large enough effect, not every such curve was filed as active;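 note: ME-180 reporter cells stimulated with EGF at its EC50 level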); conditions: ME-180 AP-1-bla reporter, EGF-induced, beta-lactamase ratio, 5 h; at 7.69 µM (top of the series) unless noted
# How it was run: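 AP-1-bla ME-180 cells, Opti-MEM + 0.5% dialyzed FBS, plated overnight 37 °C. Cpd titration + EC50 EGF, 5 h 37 °C. CCF4 2.5 h RT; ex 405, em 460/530 ratio → %activity, AC50.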
# [8] = NFAT Signaling Pathway (AID 444; active = well fitted curve in either direction with a large enough effect, not every such curve was filed as active;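 note: carbachol stimulus at about its EC50 of 1 µM final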); conditions: Jurkat NFAT-bla M1, carbachol, beta-lactamase ratio, 5 h; at 7.69 µM (top of the series) unless noted
# How it was run: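 Jurkat cells with NFAT-driven β-lactamase reporter and co-expressed M1 receptor, stimulated with carbachol (final 1 uM, ~EC50), compound titration, 5 h at 37 °C. CCF4 loaded 1 h at RT; 460/530 nm ratio gave %activity and AC50.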
# [9] = Stat Signaling Pathway (AID 446; active = well fitted curve in either direction with a large enough effect, not every such curve was filed as active;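 note: ME-180 cervical cancer cells given 40 pM IL-6 alongside compound; SIE-controlled beta-lactamase reporter measured as 460/530 nm FRET emission ratio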)
# How it was run: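 Screening format detects activators and inhibitors alike: ME-180 SIE-bla cells stimulated at 40 pM IL-6 for 5 hrs with compound, then dual-emission beta-lactamase read at 405 nm excitation.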
# [10] = target: Glucocorticoid receptor (Homo sapiens) (UniProt P04150); test: GR-GFP Redistribution (AID 450;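 active = compounds whose dose series gives a full or clear partial fitted curve of increased nuclear translocation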; note: potency is the fitted concentration of half-maximal effect); conditions: U2OS GR-GFP nuclear translocation, laser cytometry, 2 h
# Chain of Glucocorticoid receptor (Homo sapiens) (P04150 whole entry, looked up, the tested form may be a part): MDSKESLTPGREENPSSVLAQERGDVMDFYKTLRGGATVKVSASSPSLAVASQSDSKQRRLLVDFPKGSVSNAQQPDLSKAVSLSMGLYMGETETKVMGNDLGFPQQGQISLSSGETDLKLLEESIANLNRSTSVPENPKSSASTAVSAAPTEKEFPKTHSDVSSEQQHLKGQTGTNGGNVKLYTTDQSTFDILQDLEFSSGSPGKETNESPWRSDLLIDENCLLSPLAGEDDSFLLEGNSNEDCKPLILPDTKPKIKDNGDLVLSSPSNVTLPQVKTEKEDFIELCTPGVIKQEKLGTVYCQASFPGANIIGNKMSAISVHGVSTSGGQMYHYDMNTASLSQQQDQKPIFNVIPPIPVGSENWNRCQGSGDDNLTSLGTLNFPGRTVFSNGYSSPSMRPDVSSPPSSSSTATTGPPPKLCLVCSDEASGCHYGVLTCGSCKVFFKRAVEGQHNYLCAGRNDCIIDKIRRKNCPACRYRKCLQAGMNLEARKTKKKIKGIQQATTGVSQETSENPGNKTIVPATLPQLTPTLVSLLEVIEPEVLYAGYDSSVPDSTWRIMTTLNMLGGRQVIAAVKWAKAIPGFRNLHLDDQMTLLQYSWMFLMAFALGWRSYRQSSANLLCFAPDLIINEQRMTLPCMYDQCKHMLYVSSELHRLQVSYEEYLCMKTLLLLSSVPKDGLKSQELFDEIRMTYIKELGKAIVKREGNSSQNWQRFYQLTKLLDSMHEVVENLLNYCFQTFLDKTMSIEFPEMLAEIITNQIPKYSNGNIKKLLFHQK
# [11] = target: Glucocorticoid receptor (Homo sapiens) (UniProt P04150); test: GR-EFC Redistribution (AID 451; calls by dose curve; note: potency is the fitted concentration of half-maximal effect); conditions: CHO-K1 GR-EFC translocation, beta-gal luminescence, 2 h
# How it was run: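 CHO-K1 cells expressing nuclear EA and GR-ED fragments of b-gal; compounds titrated up to 46 uM final, 2 h at 37 C. GR nuclear translocation read as complemented b-gal luminescence after 1 h RT detection.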
# [12] = target: 3',5'-cyclic-AMP phosphodiesterase 4B (Homo sapiens) (UniProt Q07343); test: qHTS Assay for Inhibitors of PDE-IV (AID 607; active = well fitted activation curve with a large enough effect in the main read-out, with a control signal flat, not every such curve was filed as active)
# Chain of 3',5'-cyclic-AMP phosphodiesterase 4B (Homo sapiens) (Q07343 whole entry, looked up): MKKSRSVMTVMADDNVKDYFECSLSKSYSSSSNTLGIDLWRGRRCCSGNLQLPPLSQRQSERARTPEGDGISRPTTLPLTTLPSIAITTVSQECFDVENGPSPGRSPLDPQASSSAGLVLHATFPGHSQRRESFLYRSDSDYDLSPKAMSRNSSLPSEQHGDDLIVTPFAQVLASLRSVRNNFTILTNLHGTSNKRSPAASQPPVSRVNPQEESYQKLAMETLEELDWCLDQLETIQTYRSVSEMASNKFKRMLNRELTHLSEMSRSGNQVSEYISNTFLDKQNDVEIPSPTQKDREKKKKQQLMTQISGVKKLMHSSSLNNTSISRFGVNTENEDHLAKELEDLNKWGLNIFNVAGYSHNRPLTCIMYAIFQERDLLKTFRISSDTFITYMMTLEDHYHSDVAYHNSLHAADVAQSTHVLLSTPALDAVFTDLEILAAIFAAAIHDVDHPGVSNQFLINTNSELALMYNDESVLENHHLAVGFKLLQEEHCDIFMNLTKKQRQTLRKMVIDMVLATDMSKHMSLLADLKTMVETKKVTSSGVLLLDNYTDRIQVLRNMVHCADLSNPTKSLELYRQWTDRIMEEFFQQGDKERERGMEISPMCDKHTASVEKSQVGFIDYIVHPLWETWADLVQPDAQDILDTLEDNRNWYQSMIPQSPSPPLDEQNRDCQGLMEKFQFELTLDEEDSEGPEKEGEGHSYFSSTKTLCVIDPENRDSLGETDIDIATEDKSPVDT
# How it was run: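 The readout is membrane depolarisation from a cAMP-sensing CNG channel, detected with a potential dye at ex 535/em 590. Cells were HEK293-derived (endogenous PDE-IV) at 1000 cells/well, titrated up to 22.9 uM final.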
# [13] = target: DNA dC->dU-editing enzyme APOBEC-3G (Homo sapiens) (UniProt Q9HC16); test: qHTS for inhibitors of Vif-A3G interactions: Validation (AID 588379)
# Chain of DNA dC->dU-editing enzyme APOBEC-3G (Homo sapiens) (Q9HC16 whole entry, looked up): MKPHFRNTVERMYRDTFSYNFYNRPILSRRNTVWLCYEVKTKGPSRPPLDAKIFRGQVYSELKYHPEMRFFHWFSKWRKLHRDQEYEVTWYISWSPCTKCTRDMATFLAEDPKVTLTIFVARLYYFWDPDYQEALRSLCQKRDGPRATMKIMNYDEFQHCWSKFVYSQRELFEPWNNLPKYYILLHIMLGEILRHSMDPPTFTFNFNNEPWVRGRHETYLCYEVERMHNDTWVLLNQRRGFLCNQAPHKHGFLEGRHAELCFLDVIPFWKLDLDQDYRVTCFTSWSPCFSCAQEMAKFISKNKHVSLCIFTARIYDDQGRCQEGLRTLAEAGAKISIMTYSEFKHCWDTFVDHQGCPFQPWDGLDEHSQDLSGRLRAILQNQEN
# How it was run: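 HeLa cells stably expressing Vif and A3G-eYFP, 700 cells/well, incubated overnight at 37 deg C, then exposed to compound overnight at 37 deg C. Inhibition of Vif-mediated degradation read as increased yellow fluorescence (Ex 488/Em 500-530) by laser-scanning cytometry.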
# [14] = target: Cytochrome P450 3A4 (Homo sapiens) (UniProt P08684); test: qHTS Assay for Activators of Cytochrome P450 3A4 (AID 885); note: nearly all actives have a fitted effect of over 65% in size
# Chain of Cytochrome P450 3A4 (Homo sapiens) (P08684 whole entry, looked up): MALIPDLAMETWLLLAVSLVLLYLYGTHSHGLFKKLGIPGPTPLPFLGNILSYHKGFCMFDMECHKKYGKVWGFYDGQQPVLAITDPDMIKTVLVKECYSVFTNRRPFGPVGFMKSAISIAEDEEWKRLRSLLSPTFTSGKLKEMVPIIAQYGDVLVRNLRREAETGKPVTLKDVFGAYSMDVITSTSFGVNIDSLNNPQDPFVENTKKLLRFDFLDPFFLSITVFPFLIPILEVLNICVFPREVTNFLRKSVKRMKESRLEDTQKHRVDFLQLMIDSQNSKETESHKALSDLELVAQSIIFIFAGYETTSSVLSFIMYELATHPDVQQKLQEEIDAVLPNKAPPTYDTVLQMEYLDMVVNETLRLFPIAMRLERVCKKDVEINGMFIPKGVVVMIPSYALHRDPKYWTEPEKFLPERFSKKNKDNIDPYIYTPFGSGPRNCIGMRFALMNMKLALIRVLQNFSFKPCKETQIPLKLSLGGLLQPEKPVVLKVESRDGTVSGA
# How it was run: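 Steps: enzyme/substrate mix dispensed; compound added, 10 min RT; NADPH regeneration solution added, 60 min RT; luciferin detection buffer stops reaction; 20 min later luminescence measured.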
smiles,measurement,setting,value
CCCC(=O)Nc1ncnc2c1ncn2C1O[C@@H]2COP(=O)(O)O[C@H]2[C@H]1OC(=O)CCC (stereo not given in full),Potency,[1],inactive
C/C=C\c1ccc(OC)cc1,Potency,[2],inactive
same,Potency,[3],inactive
same,Potency,[4],inactive
same,Potency,[5],inactive
same,Potency,7G8,inactive
same,Potency,CP191,inactive
same,Potency,CP250,inactive
same,Potency,CP252,inactive
same,Potency,CP256,inactive
CC(=O)O[C@@]12CO[C@@H]1C[C@H](O)[C@@]1(C)C(=O)[C@H](O)C3=C(C)[C@@H](OC(=O)C(O)[C@@H](NC(=O)OC(C)(C)C)c4ccccc4)C[C@@](O)([C@@H](OC(=O)c4ccccc4)[C@H]21)C3(C)C (stereo not given in full),Potency,7G8,0.398 µM (active)
same,Potency,CP191,0.0282 µM (active)
same,Potency,CP252,0.0178 µM (active)
same,Potency,CP256,0.0316 µM (active)
NC1=NC(S)C2N=CN=C2N1 (stereo not given),Potency,[2],2 µM (active)
same,Potency,[3],5.01 µM (active)
same,Potency,[5],1.44 µM (active)
same,Potency,[6],3.98 µM (active)
same,Potency,CP250,inactive
COc1ccc2[nH]cc(CCNc3ncncc3-c3cccc(C#N)c3)c2c1,"activity change, negative = inhibition",[7],-18.6%
same,"activity change, negative = inhibition",[8],-10.2%
same,outcome,[9],inactive
same,Potency,[10],> 46 µM
same,Potency,[11],> 46 µM
same,Potency,[12],inactive
CC(C)=CCCC(C)CCO (stereo not given),outcome,[13],inactive
C1OCOCO1,Potency,[4],inactive
same,Potency,[5],inactive
same,Potency,[6],inactive
same,Potency,7G8,inactive
same,Potency,CP191,inactive
same,Potency,CP250,inactive
same,Potency,CP252,inactive
same,Potency,CP256,inactive
COc1ccc2nc(N)sc2c1,outcome,[14],inactive
